An excerpt weighted towards active compounds, which were near 2.4% of everything screened.
D2 PAM-1: Beta-Arrestin HTS for Positive Allosteric Modulators of the Human D2 Dopamine Receptor: Potentiators; potentiation, % (no concentration beside the values); actives 0.23% (n = 360,000); DiscoveRx D2 beta-arrestin cells, luminescence, 90 min; 100% = 57 uM dopamine signal; AID 624464, 2012; in the data active = potentiation above about 50%; inconclusive = mostly about 30% to 49%
Target sequence (P14416 whole entry, looked up): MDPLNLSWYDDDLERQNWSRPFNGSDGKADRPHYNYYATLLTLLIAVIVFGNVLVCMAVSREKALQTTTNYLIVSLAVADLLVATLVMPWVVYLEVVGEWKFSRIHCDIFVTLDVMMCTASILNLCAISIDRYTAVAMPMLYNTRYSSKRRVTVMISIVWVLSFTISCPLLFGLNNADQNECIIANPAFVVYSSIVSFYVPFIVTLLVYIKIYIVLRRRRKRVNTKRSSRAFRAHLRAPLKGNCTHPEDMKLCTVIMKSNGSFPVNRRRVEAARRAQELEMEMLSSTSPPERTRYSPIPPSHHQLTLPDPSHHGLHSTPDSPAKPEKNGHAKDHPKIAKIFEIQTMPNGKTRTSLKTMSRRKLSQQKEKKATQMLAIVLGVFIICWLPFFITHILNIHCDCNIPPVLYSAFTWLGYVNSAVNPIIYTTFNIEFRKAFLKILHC
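PathHunter D2 cells, attached overnight at 37 deg C, received compound in DMSO plus dopamine at EC20 (50 nM final) for 90 min at 37 deg C. Beta-arrestin recruitment was read as luminescence after 1 h with detection reagent at ambient temperature.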
D2 ag-1: HTS Assay for Allosteric Agonists of the Human D2 Dopamine Receptor: Primary Screen for Agonists. D(2) dopamine receptor (Homo sapiens), P14416. HEK293 T-REx D2 cells, calcium flux agonist mode. activation, % at 2 µM. actives 0.53% (n = 340,000). AID 485358, 2010;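 active = activation over 3 SD above normal in the single-dose calcium agonist read, cut at about 30% in these data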; note: 0% is about no effect
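Tetracycline-induced HEK293 Trex cells with D2 receptor force-coupled to calcium signaling, plated overnight at 30 C and loaded with no-wash calcium dye. Calcium flux read kinetically for 180 s after compound addition; responses flag agonists.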
D2 PAM-2: HTS Assay for Positive Allosteric Modulators of the Human D2 Dopamine Receptor: Primary Screen for Potentiators | HEK293 T-REx D2, calcium flux, EC20 dopamine potentiation | potentiation, % at 10 µM | actives 0.34% (n = 340,000) | AID 485347, 2010;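 active = potentiation over 3 SD above the plate norm, cut at about 30% in these data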; note: 0% is about no effect
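Primary screen. Calcium kinetics in induced HEK293 T-REx D2 cells: compound pre-addition 180 s, EC20 dopamine, 180 s more.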
D2 antagonist: HTS Assay for Allosteric Antagonists of the Human D2 Dopamine Receptor: Primary Screen for Antagonists; D(2) dopamine receptor (Homo sapiens), P14416; HEK293 TREx D2 cells, calcium flux, dopamine EC80; inhibition, % at 10 µM; actives 2% (n = 340,000); AID 485344, 2010; in the data active = inhibition above about 30%; inactive = below that, where a call was filed; note: 0% is about no effect
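Antagonism is scored as inhibition of an EC80 dopamine-evoked calcium signal in a force-coupled, tetracycline-inducible HEK293 T-REx D2 line, with compound present 180 s before agonist.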
D2 ag-2: Beta-Arrestin HTS for Positive Allosteric Modulators of the Human D2 Dopamine Receptor: Agonists; DiscoveRx PathHunter D2 beta-arrestin, luminescence, 90 min; 100% = 57 uM dopamine signal; actives 0.084% (n = 360,000); activation, % (no concentration beside the values); AID 624465, 2012; in the data active = activation above about 40%; inconclusive = between about 15% and that limit
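DiscoveRx PathHunter D2 beta-arrestin cells (2,100/well) attached overnight, then compound-stimulated 90 min at 37 C in HBSS/10 mM HEPES/0.1% Tween-20 buffer; beta-galactosidase complementation read by luminescence after 1 h at ambient temperature. Dopamine 57 uM final (EC100) as control.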
Starred values were filed as active, the others as inactive; ? = inconclusive; / = no result given.

SMILES	D2 PAM-1	D2 ag-1	D2 PAM-2	D2 antagonist	D2 ag-2
Cc1sc(NC(=O)c2ccco2)c(CN2CCN(c3ccc(F)cc3)CC2)c1C	-3.9	0.5	-5.2	33.0*	1.3
CCOC(=O)N1CCN(Cc2nc3cc([N+](=O)[O-])ccc3n2CC)CC1	3.3	-1.1	-6.6	36.7*	2.4
Cc1ccc2occ(C(=O)c3ccco3)c(=O)c2c1	-2.1	-1.4	2.5	38.5*	-1.1
CN(C(=O)c1ccccc1C(=O)OCC(=O)c1ccccc1)c1ccccc1	2.0	/	/	/	2.0
COc1ccc(CN2CCNC(=O)C2CC(=O)NC2CCCC2)c(OC)c1 (stereo not drawn)	-5.7	-0.3	106.8*	-26.9	-1.4
O=C(CSc1ncnc2nc[nH]c12)c1ccc(Cl)cc1	-1.4	1.8	2.5	14.2	5.7
COc1cc(/C=c2\s/c(=C(/C#N)C(=O)N3CCCC3)n(-c3ccccc3)c2=O)ccc1O	-6.1	38.7*	-1.1	8.1	-2.5
Cc1ccc(C(C)C)cc1NC(=O)Nc1ccc([N+](=O)[O-])cc1	-22.6	3.7	-22.9	37.4*	8.5
Cc1ccc(CNC(=O)CN(C2CCCCC2)S(C)(=O)=O)cc1	-6.8	0.0	-6.0	3.0	-4.0
CC(=O)OCCNc1cc(N2CCN(C)CC2)c2noc3c2c1C(=O)c1ccccc1-3	-3.3	0.7	-1.3	0.0	-1.5
COc1ccc(Cl)c2c1[nH]c1nc(SCc3cccnc3)nnc12	-6.2	2.5	-7.5	17.4	-4.8
O=S(=O)(/C=C/c1ccccc1)N1CCN(c2ccccc2)CC1	-1.0	-0.2	-7.4	-0.6	0.9
COc1cc(-c2nc(S(=O)(=O)c3ccc(Br)cc3)c(N3CCOCC3)o2)cc(OC)c1OC	/	/	-0.4	/	/
COc1ccc(S(=O)(=O)N(C)C)cc1NC(=O)c1ccc2c(c1)NC(=O)C(C)S2 (stereo not drawn)	-35.8	-1.2	-21.0	76.6*	-3.7
O=C(NCc1ccco1)c1cc([N+](=O)[O-])cc([N+](=O)[O-])c1	83.2*	0.0	2.8	6.0	13.9
COc1cccc(OCC(=O)NCCS(=O)(=O)N2CCN(c3ccccc3F)CC2)c1	/	15.3	-4.6	/	/
COc1ccc(NC(=O)c2c(-c3ccccc3)c(-c3ccccc3)nn(C)c2=O)c(OC)c1	/	-0.6	4.9	/	/
COc1ccc(-c2noc(-c3ccccc3C(=O)NCc3ccco3)n2)cc1	-20.1	0.3	-4.1	3.8	-7.6
OCCC1CN(Cc2cccc3nccnc23)CCN1C1CCCC1 (stereo not drawn)	-15.9	0.4	-11.1	-10.5	0.8
CCn1c(=O)cc(SCC(=O)N2CCN(c3cc(C)ccc3C)CC2)c2ccccc21	/	-1.0	4.2	/	/
O=C(CN(C(=O)c1csnn1)c1cccc(F)c1)NCc1ccc2c(c1)OCO2	-4.2	-0.3	-18.2	42.3*	-1.4
CCOc1ccc(C(=O)O/N=C(\N)c2ccc([N+](=O)[O-])cc2)cc1OCC	58.1*	0.3	2.0	13.9	?
CCn1cnc2c1c(=O)n(Cc1nnc3n1-c1ccccc1SC3)c(=O)n2Cc1ccccc1	-0.2	1.5	34.4*	5.1	-4.4
COc1ccccc1-c1noc(-c2ccc(N3CCN(C)CC3)c([N+](=O)[O-])c2)n1	/	-0.2	-0.7	/	/
CC(=O)NCC1CCCN(Cc2cn(-c3ccccc3)nc2-c2ccc3c(c2)OCO3)C1 (stereo not drawn)	-13.2	0.0	-21.0	-12.6	1.1
CCOC(=O)c1c(Nc2ccc(OCC)cc2)nnc(-c2ccccc2)c1-c1ccccc1	/	-0.3	-22.7	/	/
O=C(CC1CCCCC1)Nc1ccc(-c2ccc3nncn3n2)cc1	-1.6	0.1	43.1*	10.7	-2.4
COc1ccc(F)cc1C(=O)C1CCCN(Cc2ccc(Sc3nncn3C)o2)C1 (stereo not drawn)	-3.0	1.1	-17.6	30.9*	-3.7
CC(Oc1ccc2ccc(=O)oc2c1)C(=O)NC(Cc1c[nH]c2ccc(O)cc12)C(=O)O (stereo not drawn)	7.0	-0.6	-24.3	43.8*	9.1
O=C(CN1CCCC1)Nc1ccc(Br)cc1	-2.6	1.0	6.6	-22.2	-1.6

Bioassay records (PubChem)
